Inconclusive results are not listed. A number with no mark means an inactive call. Active and inactive are the calls of the source. Calls come from the whole dose curve; as a rule, active = well fitted curve in the direction sought with a large enough effect; inconclusive = small, poorly fitted or top-dose-only effect, or another doubt; inactive = no such curve, though single readings can be large; an effect the other way counts as inactive or inconclusive.

The nature of experiment [1]: BET inhibitor-based combinations targeting novel dependencies in MECOM-rearranged (r) AML: SET-2 cell line (AID 2202231).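 For viability: plate controls were DMSO treated cells for no effect and wells without cells for full effect.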 Note: nearly all actives have a fitted effect of over 35% in size. The following applies: SET-2 AML cells viability, CellTiter-Glo luminescence, 48 h; viability: stronger effect = lower value, concentration not given here. Put shortly: (§1)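 Each compound was tested at eleven concentrations on cells seeded at 500/well. After two days' incubation, ATP-based luminescence reported viability; responses relative to DMSO and blank wells yielded AUC and cell-line-centred Z-AUC.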
On the technique in general: In ATP-based viability assays light output follows the ATP content of the culture.

A short description of experiment [2]: BET inhibitor-based combinations targeting novel dependencies in MECOM-rearranged (r) AML: OCI-AML3 cell line (AID 2202232). Note: nearly all actives have a fitted effect of over 35% in size. Conditions: Potency: OCI-AML3 viability. Put shortly: as §1
The nature of experiment [3]: BET inhibitor-based combinations targeting novel dependencies in MECOM-rearranged (r) AML: MV-4-11 cell line (AID 2202233). Note: nearly all actives have a fitted effect of over 45% in size. The essentials: (§2)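 First, 500 cells per well were seeded; next, drugs were pinned as 11-point doses; then plates sat 48 hr in the incubator; finally CellTiter-Glo was added and luminescence read, with AUC and Z-AUC computed.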
The nature of experiment [4]: BET inhibitor-based combinations targeting novel dependencies in MECOM-rearranged (r) AML: HNT-34 cell line (AID 2202234). Note: nearly all actives have a fitted effect of over 35% in size. Put shortly: as §2
The nature of experiment [5]: BET inhibitor-based combinations targeting novel dependencies in MECOM-rearranged (r) AML: UCSD-AML1 cell line (AID 2202235). Note: nearly all actives have a fitted effect of over 40% in size. The essentials: as §2
Experiment [6] in a line: BET inhibitor-based combinations targeting novel dependencies in MECOM-rearranged (r) AML: AML-191 cell line (AID 2202236; note: nearly all actives have a fitted effect of over 35% in size). The essentials: as §1
The nature of experiment [7]: BET inhibitor-based combinations targeting novel dependencies in MECOM-rearranged (r) AML: AML-194 cell line (AID 2202237; note: nearly all actives have a fitted effect of over 40% in size). Put shortly:
as §1
Potency is the fitted concentration of half-maximal effect.

For `O=C1NC(=O)[C@@H](c2c[nH]c3ccccc23)[C@H]1c1cn2c3c(cccc13)CCC2`, the Potency in experiment [1] is 2350 nM (active); in experiment [2] it was 1180 nM (active); in experiment [3] it was 1320 nM (active); in experiment [4], 934 nM (active); in experiment [5], 1050 nM (active); in experiment [6], 934 nM (active). In addition, in experiment [7], the Potency was 934 nM (active).

Take `COc1ccc(N2C(=O)N(c3c(C)cccc3Cl)Cc3cnc(Nc4ccc(C5CCN(C)CC5)cc4OC)nc32)nc1`: the Potency is 16600 nM (active) in experiment [1]; 16600 nM (active) in experiment [2]; 2950 nM (active) in experiment [3]; 1660 nM (active) in experiment [4]; 13200 nM (active) in experiment [5]; 16600 nM (active) in experiment [6]. Moreover, the Potency in experiment [7] is 18600 nM (active).

Take `C=CC(=O)N1CCc2ccc(-n3c(=O)ccc4cnc5ccc(-c6cnn(C)c6)cc5c43)cc21`: the Potency in experiment [1] is 456 nM (active); in experiment [2], 363 nM (active); in experiment [3], 288 nM (active); in experiment [4], 407 nM (active); in experiment [5], 229 nM (active); in experiment [6], 812 nM (active). Moreover, in experiment [7], the Potency is 574 nM (active).

For `O=C(/C=C/c1ccc(CN(CCO)CCc2c[nH]c3ccccc23)cc1)NO`, the Potency in experiment [1] was 166 nM (active); in experiment [2] it was 132 nM (active); in experiment [3], 93.4 nM (active); in experiment [4], 148 nM (active); in experiment [5], 132 nM (active); in experiment [6], 148 nM (active). The Potency in experiment [7] was 332 nM (active).

Take `Cc1cc(I)ccc1Nc1c(C(=O)NOCC2CC2)cc(F)c(F)c1F`: the Potency is 20900 nM (active) in experiment [1]; 1660 nM (active) in experiment [2]; 16600 nM (active) in experiment [3]; 14800 nM (active) in experiment [4]; 5900 nM (active) in experiment [5]; 16600 nM (active) in experiment [6]. The Potency in experiment [7] is 20900 nM (active).

In the case of `CN1C(=O)[C@@H](NC(=O)c2n[nH]c(Cc3ccccc3)n2)COc2ccccc21`, the viability – broadly, a read-out of living cells in per cent, often relative to untreated cells – in experiment [1] was 110%. Moreover, the Potency result in experiment [2], in experiment [3], in experiment [4], in experiment [5], in experiment [6] and in experiment [7] was “inactive” throughout.

Take `Cc1c(F)cccc1NC(=O)Nc1ccc(Cl)c(S(=O)(=O)[C@H]2CCCNC2)c1O`: in experiment [1], the viability was 112%. Moreover, the Potency result in experiment [2], in experiment [3], in experiment [4], in experiment [5], in experiment [6] and in experiment [7] was “inactive” throughout.

On to `Nc1ccn([C@@H]2O[C@H](CO)[C@@H](O)[C@H]2O)c(=O)n1`, for which, in experiment [1], the viability is 117%. The Potency result in experiment [2], in experiment [4], in experiment [5], in experiment [6] and in experiment [7] was “inactive” in each case. The Potency in experiment [3] is 16600 nM (active).

In the case of `CC[C@@]1(O)C[C@H](O[C@H]2C[C@H](N(C)C)[C@H](O[C@H]3C[C@H](O)[C@H](O[C@H]4CCC(=O)[C@H](C)O4)[C@H](C)O3)[C@H](C)O2)c2c(cc3c(c2O)C(=O)c2c(O)cccc2C3=O)[C@@H]1C(=O)OC`, the Potency was 3720 nM (active) in experiment [1]; 3320 nM (active) in experiment [2]; 742 nM (active) in experiment [3]; 3320 nM (active) in experiment [4]; 2350 nM (active) in experiment [5]; 2950 nM (active) in experiment [6]. Moreover, the Potency in experiment [7] is 3720 nM (active).

With `C/C(=C\c1csc(C)n1)[C@@H]1C[C@@H]2O[C@]2(C)CCC[C@H](C)[C@H](O)[C@@H](C)C(=O)C(C)(C)[C@@H](O)CC(=O)N1`, the Potency in experiment [1] is 52.5 nM (active); in experiment [2], 20.9 nM (active); in experiment [3], 33.2 nM (active); in experiment [4], 14.8 nM (active); in experiment [5], 16.6 nM (active); in experiment [6] it was 23.5 nM (active). Moreover, in experiment [7], the Potency was 29.5 nM (active).

As to `CCC[C@H](NC(=O)/C(C#N)=C/c1cccc(Br)n1)c1ccccc1`, the Potency in experiment [1] is 4170 nM (active); in experiment [2], 3320 nM (active); in experiment [3] it was 2950 nM (active); in experiment [4] it was 2950 nM (active); in experiment [5], 3320 nM (active); in experiment [6] it was 3720 nM (active). In experiment [7], the Potency was 7420 nM (active).

Regarding `C[N+](C)(C)CC(=O)O`, the viability in experiment [1] is 112%. For the same molecule, the Potency entry in experiment [2], in experiment [3], in experiment [4], in experiment [5], in experiment [6] and in experiment [7] was “inactive” each time.

Turning to `Fc1cccc(-n2cnc3c(NCc4nc5c(F)c(F)ccc5[nH]4)nc(N4CCOCC4)nc32)c1`, the Potency was 372 nM (active) in experiment [1]; 742 nM (active) in experiment [2]; 263 nM (active) in experiment [3]; 296 nM (active) in experiment [4]; 296 nM (active) in experiment [5]; 166 nM (active) in experiment [6]. Also, the Potency in experiment [7] was 372 nM (active).

Turning to `CC1(C(=O)O)CCC2(C)CCC3(C)C(=CC(=O)C4C5(C)CCC(OC6OC(C(=O)O)C(O)C(O)C6OC6OC(C(=O)O)C(O)C(O)C6O)C(C)(C)C5CCC43C)C2C1` (centres undefined), the viability in experiment [1] is 124%. Also, the Potency result in experiment [2], in experiment [3], in experiment [4], in experiment [5], in experiment [6] and in experiment [7] was “inactive” in each case.

Take `CC(C)C1CCC(C(=O)N[C@H](Cc2ccccc2)C(=O)O)CC1` (some centres undefined): the viability in experiment [1] is 115%. The Potency result in experiment [2], in experiment [3], in experiment [4], in experiment [5], in experiment [6] and in experiment [7] was “inactive” throughout.

For the molecule `Cc1nc2cccc(N)c2c(=O)n1C1CCC(=O)NC1=O` (centres undefined), in experiment [1], the viability is 109%. Further, the Potency entry in experiment [2], in experiment [3], in experiment [4], in experiment [5], in experiment [6] and in experiment [7] was “inactive” throughout.

Take `COc1cc(C(=O)O)ccc1NC(=O)[C@@H]1N[C@@H](CC(C)(C)C)[C@](C#N)(c2ccc(Cl)cc2F)[C@H]1c1cccc(Cl)c1F`: the viability in experiment [1] is 112%. In addition, the Potency was 2090 nM (active) in experiment [2]; 132 nM (active) in experiment [3]; 132 nM (active) in experiment [4]; 468 nM (active) in experiment [5]; 742 nM (active) in experiment [6]; 833 nM (active) in experiment [7].
